Experiments:
Test in all cases: DAPPL (digital affinity profiling via proximity ligation, sequencing); 10 mM Tris-HCl pH 7.5, 50 mM NaCl, 1 mM DTT, 4% glycerol, room temperature, 30 min; GST-TFs on glutathione beads, 16-mer random dsDNA library, 0.1% formaldehyde crosslink after washing; high values mean tight binding
Conditions in all cases: protein: recombinant; tags: N-terminal GST; dsDNA, one strand shown
[1] = molecular target: T1, ELK1 (Homo sapiens, UniProt P19419 1-428)
T1 sequence: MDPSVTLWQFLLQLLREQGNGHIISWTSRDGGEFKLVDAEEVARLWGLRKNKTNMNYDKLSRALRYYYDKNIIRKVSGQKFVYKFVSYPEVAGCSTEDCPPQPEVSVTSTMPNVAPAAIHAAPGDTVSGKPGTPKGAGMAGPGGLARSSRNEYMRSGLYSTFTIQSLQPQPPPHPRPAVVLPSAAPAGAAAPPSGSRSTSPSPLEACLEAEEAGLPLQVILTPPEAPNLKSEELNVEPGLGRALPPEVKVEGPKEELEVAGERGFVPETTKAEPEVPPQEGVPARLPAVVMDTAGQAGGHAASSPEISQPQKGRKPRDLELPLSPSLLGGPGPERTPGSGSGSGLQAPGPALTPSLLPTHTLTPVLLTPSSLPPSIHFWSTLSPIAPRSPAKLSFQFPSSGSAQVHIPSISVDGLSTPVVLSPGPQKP
Outline: (§1)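 Sequencing on an Illumina NextSeq500 followed washing, crosslinking with 0.1% formaldehyde, proximity ligation (BsaI/T4 ligase, 1 h, 37 °C) and PCR amplification of pools that had been incubated for 30 min at room temperature with 200 nmole of a random double-stranded 16-mer DNA library in Tris/NaCl/DTT/glycerol buffer. Each pool held DNA-barcoded human transcription factors, expressed in yeast as GST fusions and captured on glutathione beads, plus a tag-only sample. Binding signal is a hexamer's read frequency for a factor divided by its frequency in the tag-only sample.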

[2] = molecular target: T2, GABPA (Homo sapiens, UniProt Q06546 1-454)
T2 sequence: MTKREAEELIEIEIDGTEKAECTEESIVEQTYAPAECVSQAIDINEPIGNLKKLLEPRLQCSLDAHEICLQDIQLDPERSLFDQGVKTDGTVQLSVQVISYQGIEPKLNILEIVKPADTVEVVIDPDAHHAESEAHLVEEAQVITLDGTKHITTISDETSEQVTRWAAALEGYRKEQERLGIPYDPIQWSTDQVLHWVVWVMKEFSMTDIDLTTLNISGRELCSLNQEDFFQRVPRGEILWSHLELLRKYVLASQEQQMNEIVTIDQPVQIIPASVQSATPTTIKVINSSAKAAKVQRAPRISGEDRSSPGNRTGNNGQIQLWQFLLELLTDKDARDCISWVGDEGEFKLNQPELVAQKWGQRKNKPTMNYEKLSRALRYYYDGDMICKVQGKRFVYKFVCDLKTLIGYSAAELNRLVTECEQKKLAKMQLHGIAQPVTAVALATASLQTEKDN
Outline: as §1

[3] = molecular target: T3, ERG (Homo sapiens, UniProt P11308 1-479)
T3 sequence: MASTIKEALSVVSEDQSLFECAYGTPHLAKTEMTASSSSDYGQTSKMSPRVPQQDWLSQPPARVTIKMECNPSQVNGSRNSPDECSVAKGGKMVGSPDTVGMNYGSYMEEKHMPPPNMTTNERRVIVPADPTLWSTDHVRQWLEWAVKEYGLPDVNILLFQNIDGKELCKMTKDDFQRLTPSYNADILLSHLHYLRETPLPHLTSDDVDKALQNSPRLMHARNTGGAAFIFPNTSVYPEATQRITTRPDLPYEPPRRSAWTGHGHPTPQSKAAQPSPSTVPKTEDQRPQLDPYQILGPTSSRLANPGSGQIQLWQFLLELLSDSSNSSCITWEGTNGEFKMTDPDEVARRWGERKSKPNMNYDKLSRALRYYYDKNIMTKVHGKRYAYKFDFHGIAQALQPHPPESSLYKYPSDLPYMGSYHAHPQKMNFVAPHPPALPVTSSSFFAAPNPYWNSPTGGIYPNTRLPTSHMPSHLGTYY
Outline: as §1

[4] = molecular target: ELF1 (Homo sapiens, UniProt P32519 1-619)
Sequence of ELF1 (P32519 whole entry): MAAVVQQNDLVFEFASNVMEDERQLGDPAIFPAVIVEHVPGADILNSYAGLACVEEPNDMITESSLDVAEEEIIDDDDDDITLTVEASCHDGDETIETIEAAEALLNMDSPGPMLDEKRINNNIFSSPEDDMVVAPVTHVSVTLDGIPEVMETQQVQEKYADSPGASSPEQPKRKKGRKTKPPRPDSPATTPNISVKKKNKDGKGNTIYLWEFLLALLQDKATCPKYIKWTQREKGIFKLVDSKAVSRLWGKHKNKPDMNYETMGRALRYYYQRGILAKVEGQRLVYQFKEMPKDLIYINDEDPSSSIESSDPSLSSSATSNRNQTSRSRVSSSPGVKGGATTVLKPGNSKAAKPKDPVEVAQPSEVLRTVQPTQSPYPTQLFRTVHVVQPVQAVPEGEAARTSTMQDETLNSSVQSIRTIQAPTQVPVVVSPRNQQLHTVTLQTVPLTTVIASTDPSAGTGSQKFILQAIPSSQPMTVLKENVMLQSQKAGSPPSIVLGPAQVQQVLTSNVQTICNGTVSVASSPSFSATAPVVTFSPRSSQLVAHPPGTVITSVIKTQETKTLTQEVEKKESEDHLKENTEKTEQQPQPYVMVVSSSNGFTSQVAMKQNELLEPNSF
Outline: as §1

[5] = molecular target: T4, EHF (Homo sapiens, UniProt Q9NZC4 1-300)
T4 sequence: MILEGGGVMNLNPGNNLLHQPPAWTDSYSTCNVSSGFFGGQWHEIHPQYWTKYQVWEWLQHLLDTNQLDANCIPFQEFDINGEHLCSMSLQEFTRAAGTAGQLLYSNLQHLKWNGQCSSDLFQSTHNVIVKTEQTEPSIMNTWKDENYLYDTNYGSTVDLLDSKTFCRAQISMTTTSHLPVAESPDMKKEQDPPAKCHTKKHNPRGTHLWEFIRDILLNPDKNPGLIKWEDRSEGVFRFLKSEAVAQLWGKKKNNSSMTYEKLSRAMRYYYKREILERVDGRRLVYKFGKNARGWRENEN
Outline: as §1

[6] = molecular target: SPIB (Homo sapiens, UniProt Q01892 1-262)
Sequence of SPIB (Q01892 whole entry): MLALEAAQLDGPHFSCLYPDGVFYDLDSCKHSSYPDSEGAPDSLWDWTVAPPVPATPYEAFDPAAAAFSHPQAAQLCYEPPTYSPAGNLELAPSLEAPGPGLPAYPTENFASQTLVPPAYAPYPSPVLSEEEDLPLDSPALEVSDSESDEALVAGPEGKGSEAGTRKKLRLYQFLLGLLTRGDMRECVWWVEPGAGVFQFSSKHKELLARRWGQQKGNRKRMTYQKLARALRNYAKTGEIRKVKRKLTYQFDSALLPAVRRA
Outline: as §1

[7] = molecular target: T5, FEV (Homo sapiens, UniProt Q99581 1-238)
T5 sequence: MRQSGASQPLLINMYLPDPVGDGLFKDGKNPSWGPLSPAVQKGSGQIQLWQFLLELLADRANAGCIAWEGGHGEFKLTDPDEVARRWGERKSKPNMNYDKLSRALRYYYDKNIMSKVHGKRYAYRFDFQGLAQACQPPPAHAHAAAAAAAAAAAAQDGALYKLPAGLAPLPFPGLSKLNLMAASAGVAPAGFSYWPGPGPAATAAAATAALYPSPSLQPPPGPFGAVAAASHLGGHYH
Outline: as §1

[8] = molecular target: ETV5 (Homo sapiens, UniProt P41161 1-510)
Sequence of ETV5 (P41161 whole entry): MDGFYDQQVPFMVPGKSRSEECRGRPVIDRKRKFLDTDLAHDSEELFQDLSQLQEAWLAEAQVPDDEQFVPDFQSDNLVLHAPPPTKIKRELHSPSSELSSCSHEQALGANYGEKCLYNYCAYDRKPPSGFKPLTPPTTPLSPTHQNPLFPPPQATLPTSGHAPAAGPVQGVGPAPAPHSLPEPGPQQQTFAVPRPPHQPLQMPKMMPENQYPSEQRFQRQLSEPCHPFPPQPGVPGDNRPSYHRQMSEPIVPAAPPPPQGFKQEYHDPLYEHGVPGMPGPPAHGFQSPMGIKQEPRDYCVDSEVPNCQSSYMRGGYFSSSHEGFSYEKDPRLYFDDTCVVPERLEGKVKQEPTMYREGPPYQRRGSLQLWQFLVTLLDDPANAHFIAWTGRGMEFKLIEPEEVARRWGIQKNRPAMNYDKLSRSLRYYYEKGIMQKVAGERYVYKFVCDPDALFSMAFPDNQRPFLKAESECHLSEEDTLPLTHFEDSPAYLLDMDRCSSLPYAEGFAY
Outline: as §1

[9] = molecular target: ELF4 (Homo sapiens, UniProt Q99607 1-663)
Sequence of ELF4 (Q99607 whole entry): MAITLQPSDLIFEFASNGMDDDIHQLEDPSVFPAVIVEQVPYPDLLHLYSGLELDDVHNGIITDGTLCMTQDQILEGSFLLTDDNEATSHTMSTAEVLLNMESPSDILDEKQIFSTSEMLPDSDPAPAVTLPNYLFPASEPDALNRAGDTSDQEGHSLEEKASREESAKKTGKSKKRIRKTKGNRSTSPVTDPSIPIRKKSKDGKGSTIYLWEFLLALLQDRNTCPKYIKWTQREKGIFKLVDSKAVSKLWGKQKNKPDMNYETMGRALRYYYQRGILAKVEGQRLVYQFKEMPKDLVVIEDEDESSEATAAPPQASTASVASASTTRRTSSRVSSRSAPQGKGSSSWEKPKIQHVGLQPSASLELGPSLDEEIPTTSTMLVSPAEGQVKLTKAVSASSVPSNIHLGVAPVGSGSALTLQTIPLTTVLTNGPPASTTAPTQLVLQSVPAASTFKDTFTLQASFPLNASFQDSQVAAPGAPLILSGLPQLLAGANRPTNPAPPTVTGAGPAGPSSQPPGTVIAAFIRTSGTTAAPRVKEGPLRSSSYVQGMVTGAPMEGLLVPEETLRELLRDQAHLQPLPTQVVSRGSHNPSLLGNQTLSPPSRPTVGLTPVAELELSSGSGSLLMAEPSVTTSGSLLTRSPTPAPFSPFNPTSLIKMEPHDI
Outline: as §1

[10] = molecular target: T6, ELK4 (Homo sapiens, UniProt P28324-2 1-405)
T6 sequence: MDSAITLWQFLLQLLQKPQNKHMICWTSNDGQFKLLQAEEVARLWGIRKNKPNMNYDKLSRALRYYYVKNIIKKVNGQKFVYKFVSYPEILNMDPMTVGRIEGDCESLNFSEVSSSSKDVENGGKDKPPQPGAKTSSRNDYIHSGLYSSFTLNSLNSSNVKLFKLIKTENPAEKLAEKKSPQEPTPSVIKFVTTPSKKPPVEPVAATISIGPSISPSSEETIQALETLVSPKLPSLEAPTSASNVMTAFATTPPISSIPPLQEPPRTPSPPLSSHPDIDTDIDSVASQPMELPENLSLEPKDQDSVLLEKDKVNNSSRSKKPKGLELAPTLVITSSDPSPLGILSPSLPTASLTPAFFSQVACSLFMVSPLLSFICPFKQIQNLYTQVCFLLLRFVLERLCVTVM
Outline: as §1

[11] = molecular target: T7, ETV2 (Homo sapiens, UniProt O00321 1-342)
T7 sequence: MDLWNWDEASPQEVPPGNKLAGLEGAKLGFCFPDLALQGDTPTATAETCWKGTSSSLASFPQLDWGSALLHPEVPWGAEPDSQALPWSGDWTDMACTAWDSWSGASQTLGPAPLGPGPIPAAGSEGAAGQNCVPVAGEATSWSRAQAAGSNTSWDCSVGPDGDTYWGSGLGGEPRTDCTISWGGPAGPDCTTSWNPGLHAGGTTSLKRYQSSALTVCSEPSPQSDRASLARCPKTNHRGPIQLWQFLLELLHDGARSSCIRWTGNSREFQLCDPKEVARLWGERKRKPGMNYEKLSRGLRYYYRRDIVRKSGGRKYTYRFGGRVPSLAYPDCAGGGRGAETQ
Outline: as §1

[12] = molecular target: T8, ELF3 (Homo sapiens, UniProt P78545 1-371)
T8 sequence: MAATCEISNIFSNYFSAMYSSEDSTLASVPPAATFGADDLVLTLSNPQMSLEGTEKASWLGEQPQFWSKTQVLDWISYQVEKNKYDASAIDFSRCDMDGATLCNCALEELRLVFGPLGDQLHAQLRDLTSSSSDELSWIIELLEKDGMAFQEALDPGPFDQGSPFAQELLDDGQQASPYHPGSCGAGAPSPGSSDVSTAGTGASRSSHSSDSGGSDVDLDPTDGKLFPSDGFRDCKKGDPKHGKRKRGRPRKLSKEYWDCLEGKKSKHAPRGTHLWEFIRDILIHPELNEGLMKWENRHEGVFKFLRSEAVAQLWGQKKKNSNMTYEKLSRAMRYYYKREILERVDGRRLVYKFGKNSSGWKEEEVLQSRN
Outline: as §1

[13] = molecular target: ETV1 (Homo sapiens, UniProt P50549 1-477)
Sequence of ETV1 (P50549 whole entry): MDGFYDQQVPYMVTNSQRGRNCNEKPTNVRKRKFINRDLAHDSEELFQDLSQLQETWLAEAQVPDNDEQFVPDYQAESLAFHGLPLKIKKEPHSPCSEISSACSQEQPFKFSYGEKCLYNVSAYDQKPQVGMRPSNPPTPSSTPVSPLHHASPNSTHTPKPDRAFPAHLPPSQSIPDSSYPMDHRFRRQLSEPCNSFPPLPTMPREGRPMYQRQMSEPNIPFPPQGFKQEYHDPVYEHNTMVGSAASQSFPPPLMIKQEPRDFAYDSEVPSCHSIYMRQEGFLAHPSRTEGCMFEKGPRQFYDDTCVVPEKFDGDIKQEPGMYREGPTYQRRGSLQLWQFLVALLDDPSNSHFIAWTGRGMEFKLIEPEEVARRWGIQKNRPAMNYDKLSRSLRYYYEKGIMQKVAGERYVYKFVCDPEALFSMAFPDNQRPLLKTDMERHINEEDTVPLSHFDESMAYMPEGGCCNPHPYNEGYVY
Outline: as §1

[14] = molecular target: T9, ERF (Homo sapiens, UniProt P50548 1-548)
T9 sequence: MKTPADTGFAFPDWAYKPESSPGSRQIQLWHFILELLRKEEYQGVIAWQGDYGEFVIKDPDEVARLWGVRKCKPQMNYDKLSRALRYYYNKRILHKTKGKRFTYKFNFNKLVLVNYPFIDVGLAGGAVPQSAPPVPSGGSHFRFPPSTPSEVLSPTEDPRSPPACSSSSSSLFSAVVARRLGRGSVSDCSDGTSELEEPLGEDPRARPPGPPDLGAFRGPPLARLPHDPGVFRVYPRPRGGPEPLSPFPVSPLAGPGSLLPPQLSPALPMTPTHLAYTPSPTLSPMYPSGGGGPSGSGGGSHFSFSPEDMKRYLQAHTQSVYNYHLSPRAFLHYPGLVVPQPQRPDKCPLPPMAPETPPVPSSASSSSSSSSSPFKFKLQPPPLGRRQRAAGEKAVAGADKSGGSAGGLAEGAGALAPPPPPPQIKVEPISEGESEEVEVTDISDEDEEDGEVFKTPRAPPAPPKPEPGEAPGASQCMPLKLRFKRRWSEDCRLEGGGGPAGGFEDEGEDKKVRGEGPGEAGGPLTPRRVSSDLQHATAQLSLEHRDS
Outline: as §1

[15] = molecular target: T10, ETV3L (Homo sapiens, UniProt Q6ZN32 1-361)
T10 sequence: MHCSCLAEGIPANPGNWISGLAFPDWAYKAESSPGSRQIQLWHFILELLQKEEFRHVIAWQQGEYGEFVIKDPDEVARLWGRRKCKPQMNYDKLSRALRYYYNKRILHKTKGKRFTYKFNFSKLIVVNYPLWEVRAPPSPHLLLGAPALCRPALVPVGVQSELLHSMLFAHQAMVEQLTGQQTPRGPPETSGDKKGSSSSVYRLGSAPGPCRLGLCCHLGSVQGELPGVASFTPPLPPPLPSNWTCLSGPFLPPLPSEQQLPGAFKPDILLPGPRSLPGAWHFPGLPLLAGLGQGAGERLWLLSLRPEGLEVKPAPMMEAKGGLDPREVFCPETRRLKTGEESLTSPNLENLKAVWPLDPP
Outline: as §1

[16] = molecular target: T11, ETS2 (Homo sapiens, UniProt P15036 1-469)
T11 sequence: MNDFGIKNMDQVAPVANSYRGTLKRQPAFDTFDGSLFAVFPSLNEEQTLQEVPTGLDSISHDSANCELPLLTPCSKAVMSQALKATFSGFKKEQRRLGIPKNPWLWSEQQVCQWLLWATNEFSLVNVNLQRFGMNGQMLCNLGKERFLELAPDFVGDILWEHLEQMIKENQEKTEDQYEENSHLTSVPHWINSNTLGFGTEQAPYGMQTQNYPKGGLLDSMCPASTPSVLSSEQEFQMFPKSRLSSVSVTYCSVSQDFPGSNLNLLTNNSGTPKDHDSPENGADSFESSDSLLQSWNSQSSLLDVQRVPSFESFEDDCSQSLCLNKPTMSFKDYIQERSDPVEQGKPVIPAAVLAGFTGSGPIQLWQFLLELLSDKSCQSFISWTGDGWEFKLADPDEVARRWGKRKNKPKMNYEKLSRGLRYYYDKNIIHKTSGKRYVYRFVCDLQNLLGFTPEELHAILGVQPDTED
Outline: as §1

[17] = molecular target: T12, ETV7 (Homo sapiens, UniProt Q9Y603 1-341)
T12 sequence: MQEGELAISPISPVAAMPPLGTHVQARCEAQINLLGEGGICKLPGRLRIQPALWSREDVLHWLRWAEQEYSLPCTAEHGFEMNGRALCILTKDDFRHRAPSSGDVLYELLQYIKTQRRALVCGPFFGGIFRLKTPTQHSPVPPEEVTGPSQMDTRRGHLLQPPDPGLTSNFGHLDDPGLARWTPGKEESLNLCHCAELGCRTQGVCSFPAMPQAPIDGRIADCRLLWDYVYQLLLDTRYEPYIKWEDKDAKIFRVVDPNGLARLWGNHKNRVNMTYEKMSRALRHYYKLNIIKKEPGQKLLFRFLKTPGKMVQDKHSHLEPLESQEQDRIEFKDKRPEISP
Outline: as §1

[18] = molecular target: T13, ETV3 (Homo sapiens, UniProt P41162-2 1-143)
T13 sequence: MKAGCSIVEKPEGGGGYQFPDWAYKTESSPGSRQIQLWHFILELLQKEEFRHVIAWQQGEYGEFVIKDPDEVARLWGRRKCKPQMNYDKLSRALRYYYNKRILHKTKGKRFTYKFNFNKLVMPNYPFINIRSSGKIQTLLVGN
Outline: as §1

[19] = molecular target: ETV6 (Homo sapiens, UniProt P41212 1-452)
Sequence of ETV6 (P41212 whole entry): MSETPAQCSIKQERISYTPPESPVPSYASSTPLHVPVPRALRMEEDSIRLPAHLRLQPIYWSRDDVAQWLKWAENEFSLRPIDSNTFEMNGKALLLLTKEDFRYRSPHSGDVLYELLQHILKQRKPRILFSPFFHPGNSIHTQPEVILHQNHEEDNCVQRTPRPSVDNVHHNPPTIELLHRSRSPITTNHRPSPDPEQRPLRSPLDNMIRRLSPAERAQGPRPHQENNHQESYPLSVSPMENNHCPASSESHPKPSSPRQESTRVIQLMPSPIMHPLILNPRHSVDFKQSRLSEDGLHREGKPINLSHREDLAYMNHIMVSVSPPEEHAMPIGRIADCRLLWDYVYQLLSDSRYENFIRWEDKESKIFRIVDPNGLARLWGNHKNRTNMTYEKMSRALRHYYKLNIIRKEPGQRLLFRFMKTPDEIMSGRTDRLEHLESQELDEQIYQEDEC
Outline: as §1

CATCAT was tested, and the binding signal [1] was 1.06 fold enrichment (6-mer frequency, TF over GST control), the binding signal [2] was 1.09 fold enrichment (6-mer frequency, TF over GST control) and the binding signal [3] was 1.08 fold enrichment (6-mer frequency, TF over GST control). For the same sequence, the binding signal [4] was 1.15 fold enrichment (6-mer frequency, TF over GST control), the binding signal [5] was 1.07 fold enrichment (6-mer frequency, TF over GST control) and the binding signal [6] was 1.09 fold enrichment (6-mer frequency, TF over GST control). For the same sequence, the binding signal [7] was 1.09 fold enrichment (6-mer frequency, TF over GST control), the binding signal [8] was 1.09 fold enrichment (6-mer frequency, TF over GST control) and the binding signal [9] was 1.07 fold enrichment (6-mer frequency, TF over GST control). The binding signal [10] was 1.11 fold enrichment (6-mer frequency, TF over GST control), the binding signal [11] was 1.22 fold enrichment (6-mer frequency, TF over GST control) and the binding signal [12] was 1.1 fold enrichment (6-mer frequency, TF over GST control). For the same sequence, the binding signal [13] was 1.07 fold enrichment (6-mer frequency, TF over GST control), the binding signal [14] was 1.1 fold enrichment (6-mer frequency, TF over GST control) and the binding signal [15] was 1.07 fold enrichment (6-mer frequency, TF over GST control). For the same sequence, the binding signal [16] was 1.08 fold enrichment (6-mer frequency, TF over GST control), the binding signal [17] was 1.05 fold enrichment (6-mer frequency, TF over GST control) and the binding signal [18] was 1.08 fold enrichment (6-mer frequency, TF over GST control). The binding signal [19] was 1.05 fold enrichment (6-mer frequency, TF over GST control).

Reference: article PMC7862700, “An all-to-all approach to the identification of sequence-specific readers for epigenetic DNA modifications on cytosine”
